# Assay results published in PubChem BioAssay.
# Active and inactive are the calls of the source.
# Columns and labels:
# [1] = molecular target: Albumin (Bos taurus) (UniProt P02769); experiment: compounds binding labelled BSA control protein – biochemical, small-molecule microarray, Alexa647 label, 635/667 nm fluorescence, artefact control for SMM control protein annotation, profiling panel (AID 1118); details: BSA-A647 binding, fluorescence 635 nm, higher = more signal;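 note: score merges 667 nm emission intensity and signal-to-noise per printed compound spot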
# [2] = probe aXIP binding to arrayed compounds – biochemical, NeuroSMM set, 635/667 nm fluorescence, primary screen (AID 1119); details: small-molecule microarray, higher = more signal, called active from +8 up or from −8 down;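 note: probe is the protein aXip251-270 applied at 1 µg/mL to compound-printed slides; binding of probe to printed compounds measured as 667 nm fluorescence plus signal to noise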
# [3] = probe aNOTCH3 binding on compound microarray – biochemical, small-molecule microarray, 635/667 nm fluorescence, primary screen (AID 1120); details: higher = more signal;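 note: probe is a biotin-tagged antibody raised against NOTCH3 rather than NOTCH3 protein; score merges spot fluorescence near 667 nm with spot signal to noise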
# [4] = probe aNOTCH2 binding on compound microarray – biochemical, small-molecule microarray, 635/667 nm fluorescence, primary screen (AID 1121); details: higher = more signal;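 note: score merges feature fluorescence read at 667 nm with its signal to noise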
# [5] = molecular target: Carbonic anhydrase 2 (Homo sapiens) (UniProt P00918); experiment: compounds binding carbonic anhydrase 2 – biochemical, small-molecule microarray, Alexa647-labelled CAII, profiling panel (AID 1122); details: CAII-A647 binding fluorescence, higher = more signal
# [6] = COS7 lysate on small-molecule microarray, probe aHis, 635 nm (AID 1123); details: COS7 cell lysate, fluorescence, higher = more signal;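 note: z-score combines 667nm fluorescence intensity with signal-to-noise per printed compound spot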
# [7] = probe aLAP1 signal on lysate-treated microarray – cell lysate, small-molecule microarray, COS7 lysate, primary screen (AID 1124); details: probe aLAP1, fluorescence, higher = more signal;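 note: lysate comes from COS7 cells expressing LAP1 and is applied at 0.3 µg/mL; score merges spot fluorescence near 667 nm with signal-to-noise over triplicate slides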
# [8] = tested on: Sam68 (KHDRBS1); experiment: compounds binding KHDRBS1 protein – biochemical, small-molecule microarray, 635 nm fluorescence, primary screen (AID 1125); details: higher = more signal;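 note: score merges 667 nm channel intensity with signal to noise over triplicate slides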
# [9] = tested on: Chordin-like protein 2 (CHRDL2); experiment: compounds binding chordin-like 2 – biochemical, small-molecule microarray, 635 nm fluorescence, primary screen (AID 1126); details: fluorescence 635 nm, higher = more signal;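 note: printed compound slides probed with Chrdl2 protein at 4 µg/mL for 1 h at 4 C; score merges 667 nm emission intensity with signal to noise over three replicate slides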
# [10] = molecular target: Concanavalin-A (Canavalia ensiformis) (UniProt P02866); experiment: compounds binding concanavalin A lectin – biochemical, small-molecule microarray, Alexa647 label, 635 nm, artefact control for SMM control protein annotation, primary screen (AID 1127); details: ConA-A647 binding fluorescence, higher = more signal;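 note: z combines 667 nm emission intensity with signal-to-noise across three replicate slides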
# [11] = compounds binding Alexa647 anti-His antibody – biochemical, small-molecule microarray, 635 nm fluorescence, artefact control for SMM control protein annotation, primary screen (AID 1128); details: higher = more signal;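 note: score merges feature fluorescence with signal-to-noise for each printed compound spot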
# [12] = tested on: Human papillomavirus type 1a E7 protein (residues 1-88); experiment: HPV1a E7 small-molecule binders, primary screen, biochemical, small-molecule microarray, residues 1-88, 635 nm (AID 1129); details: small-molecule microarray binding, fluorescence 635 nm; higher = more signal
# [13] = molecular target: Focal adhesion kinase 1 (Homo sapiens) (UniProt Q05397); experiment: PTK2 protein binding on printed compound slides – biochemical, small-molecule microarray, 635/667 nm fluorescence, BSA, DTT, primary screen (AID 1130); details: 635 nm fluorescence, higher = more signal;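 note: composite of spot emission at 667 nm and signal to noise over triplicate slides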
# [14] = tested on: Fibrinogen (Alexa647-labelled); experiment: Alexa647-fibrinogen binding to printed small molecules – biochemical, small-molecule microarray, 635/667 nm fluorescence, artefact control for SMM control-protein annotation, profiling panel (AID 1131); details: fibrinogen-A647 binding fluorescence, higher = more signal;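 note: z-score merges 667 nm fluorescence with per-spot signal-to-noise over triplicate slides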
# [15] = molecular target: Follistatin (Homo sapiens) (UniProt P19883); experiment: FST protein binding to printed compounds – biochemical, small-molecule microarray, 635/667 nm fluorescence, primary screen (AID 1132); details: 635 nm fluorescence, higher = more signal
# [16] = molecular target: Fibroblast growth factor 2 (Homo sapiens) (UniProt P09038); experiment: basic fibroblast growth factor binding to printed compounds – biochemical, small-molecule microarray, 635/667 nm fluorescence, primary screen (AID 1133); details: FGF2, fluorescence 635/667, higher = more signal
# [17] = JC-1 mitochondrial potential readout, lung cancer cells – cell-based, A549, JC-1 fluorescence, basal, 24 h, 100 nL, profiling panel (AID 1138); details: higher = more signal;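 note: A549 lung adenocarcinoma cells under basal conditions with no added stimulus; test concentration not given here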
# [18] = tested on: Lefty1; experiment: Lefty1 protein binding to printed compounds – biochemical, small-molecule microarray, 635/667 nm fluorescence, primary screen (AID 1139); details: fluorescence 635/667, higher = more signal
# [19] = tested on: wheat germ agglutinin (Triticum aestivum), Alexa647-labelled; experiment: Alexa647-WGA lectin binding to printed small molecules – biochemical, small-molecule microarray, 635/667 nm fluorescence, artefact control for SMM control-protein annotation, profiling panel (AID 1140); details: WGA-A647 binding, 635 nm fluorescence, higher = more signal;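 note: score merges 667 nm feature emission with signal to noise over triplicate slides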
# [20] = molecular target: Luciferin 4-monooxygenase (Photinus pyralis) (UniProt P08659); experiment: inhibition of purified Photinus pyralis luciferase – biochemical, luminescence, purified enzyme, 2006 set, primary screen (AID 1141); details: purified firefly luciferase, SteadyGlo luminescence, 30 min; higher = more signal, called active from +8 up or from −8 down;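 note: cell-free assay with purified firefly luciferase at 100 ng per well in PBS; test concentration not given here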
# Luciferin 4-monooxygenase (Photinus pyralis), sequence (P08659 whole entry, looked up): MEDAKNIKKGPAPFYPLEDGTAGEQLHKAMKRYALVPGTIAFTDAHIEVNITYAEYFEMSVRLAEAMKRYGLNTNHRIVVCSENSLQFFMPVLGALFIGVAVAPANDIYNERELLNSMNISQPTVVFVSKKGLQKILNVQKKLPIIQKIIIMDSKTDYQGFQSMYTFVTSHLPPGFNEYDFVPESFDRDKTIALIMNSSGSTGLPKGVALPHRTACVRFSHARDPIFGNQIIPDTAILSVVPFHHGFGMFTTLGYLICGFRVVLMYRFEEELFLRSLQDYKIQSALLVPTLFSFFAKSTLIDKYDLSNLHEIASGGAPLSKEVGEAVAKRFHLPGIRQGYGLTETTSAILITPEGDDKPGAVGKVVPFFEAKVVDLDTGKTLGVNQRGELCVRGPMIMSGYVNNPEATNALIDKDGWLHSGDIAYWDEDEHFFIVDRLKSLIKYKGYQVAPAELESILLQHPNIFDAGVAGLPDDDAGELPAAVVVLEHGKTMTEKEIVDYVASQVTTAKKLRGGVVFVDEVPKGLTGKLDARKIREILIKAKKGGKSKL
# Fibroblast growth factor 2 (Homo sapiens), sequence (P09038 whole entry, looked up): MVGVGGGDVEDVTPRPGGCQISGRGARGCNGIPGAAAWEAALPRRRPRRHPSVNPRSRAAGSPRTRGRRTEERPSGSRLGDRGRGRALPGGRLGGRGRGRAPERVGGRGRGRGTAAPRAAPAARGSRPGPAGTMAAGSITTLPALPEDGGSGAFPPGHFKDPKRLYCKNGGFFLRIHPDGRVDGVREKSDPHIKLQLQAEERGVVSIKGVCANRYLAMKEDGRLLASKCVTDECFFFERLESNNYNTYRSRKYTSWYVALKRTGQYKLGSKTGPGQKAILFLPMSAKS
# Focal adhesion kinase 1 (Homo sapiens), sequence (Q05397 whole entry, looked up): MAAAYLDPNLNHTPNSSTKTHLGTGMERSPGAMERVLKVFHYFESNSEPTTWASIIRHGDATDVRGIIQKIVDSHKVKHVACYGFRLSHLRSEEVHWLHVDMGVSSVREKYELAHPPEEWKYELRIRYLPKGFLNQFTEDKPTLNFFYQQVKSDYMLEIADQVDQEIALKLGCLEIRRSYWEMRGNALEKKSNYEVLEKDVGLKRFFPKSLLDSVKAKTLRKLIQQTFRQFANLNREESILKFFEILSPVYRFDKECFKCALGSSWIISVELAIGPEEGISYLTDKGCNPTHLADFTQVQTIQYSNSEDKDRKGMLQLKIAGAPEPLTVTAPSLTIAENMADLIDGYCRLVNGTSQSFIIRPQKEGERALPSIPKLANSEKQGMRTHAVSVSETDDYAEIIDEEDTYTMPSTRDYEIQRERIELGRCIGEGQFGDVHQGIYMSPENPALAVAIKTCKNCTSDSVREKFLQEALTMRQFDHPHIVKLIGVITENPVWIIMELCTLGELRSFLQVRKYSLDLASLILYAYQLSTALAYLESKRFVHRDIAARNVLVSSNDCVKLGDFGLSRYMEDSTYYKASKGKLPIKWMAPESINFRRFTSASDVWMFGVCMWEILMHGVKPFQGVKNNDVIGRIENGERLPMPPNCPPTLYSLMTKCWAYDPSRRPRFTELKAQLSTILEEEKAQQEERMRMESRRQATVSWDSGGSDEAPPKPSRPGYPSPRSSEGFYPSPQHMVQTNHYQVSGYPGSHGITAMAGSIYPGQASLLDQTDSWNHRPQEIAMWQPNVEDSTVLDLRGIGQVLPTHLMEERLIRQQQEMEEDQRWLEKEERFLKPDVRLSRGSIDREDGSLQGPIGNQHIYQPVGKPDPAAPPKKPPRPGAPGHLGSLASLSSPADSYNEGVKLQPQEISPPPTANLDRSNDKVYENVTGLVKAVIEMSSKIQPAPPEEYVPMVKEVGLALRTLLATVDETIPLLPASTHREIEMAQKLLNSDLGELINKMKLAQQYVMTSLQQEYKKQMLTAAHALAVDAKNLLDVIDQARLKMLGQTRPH
# Follistatin (Homo sapiens), sequence (P19883 whole entry, looked up): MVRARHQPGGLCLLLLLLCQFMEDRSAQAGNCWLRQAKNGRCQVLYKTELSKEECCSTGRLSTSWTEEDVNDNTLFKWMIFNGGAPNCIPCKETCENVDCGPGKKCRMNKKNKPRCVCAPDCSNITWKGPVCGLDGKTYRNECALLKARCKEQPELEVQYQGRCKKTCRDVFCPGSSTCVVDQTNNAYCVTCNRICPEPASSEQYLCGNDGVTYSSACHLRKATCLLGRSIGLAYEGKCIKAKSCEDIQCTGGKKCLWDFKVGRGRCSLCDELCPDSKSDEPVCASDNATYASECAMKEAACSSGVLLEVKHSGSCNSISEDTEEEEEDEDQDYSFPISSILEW
# Concanavalin-A (Canavalia ensiformis), sequence (P02866 whole entry, looked up): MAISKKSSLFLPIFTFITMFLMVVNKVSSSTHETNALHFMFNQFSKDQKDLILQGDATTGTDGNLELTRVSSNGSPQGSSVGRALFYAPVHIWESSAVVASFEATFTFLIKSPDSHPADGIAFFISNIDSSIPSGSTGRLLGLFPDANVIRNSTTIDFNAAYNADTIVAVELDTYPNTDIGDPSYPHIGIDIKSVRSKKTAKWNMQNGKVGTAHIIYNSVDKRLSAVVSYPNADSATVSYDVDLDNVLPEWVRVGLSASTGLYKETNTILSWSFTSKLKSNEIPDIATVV
# Albumin (Bos taurus), sequence (P02769 whole entry, looked up): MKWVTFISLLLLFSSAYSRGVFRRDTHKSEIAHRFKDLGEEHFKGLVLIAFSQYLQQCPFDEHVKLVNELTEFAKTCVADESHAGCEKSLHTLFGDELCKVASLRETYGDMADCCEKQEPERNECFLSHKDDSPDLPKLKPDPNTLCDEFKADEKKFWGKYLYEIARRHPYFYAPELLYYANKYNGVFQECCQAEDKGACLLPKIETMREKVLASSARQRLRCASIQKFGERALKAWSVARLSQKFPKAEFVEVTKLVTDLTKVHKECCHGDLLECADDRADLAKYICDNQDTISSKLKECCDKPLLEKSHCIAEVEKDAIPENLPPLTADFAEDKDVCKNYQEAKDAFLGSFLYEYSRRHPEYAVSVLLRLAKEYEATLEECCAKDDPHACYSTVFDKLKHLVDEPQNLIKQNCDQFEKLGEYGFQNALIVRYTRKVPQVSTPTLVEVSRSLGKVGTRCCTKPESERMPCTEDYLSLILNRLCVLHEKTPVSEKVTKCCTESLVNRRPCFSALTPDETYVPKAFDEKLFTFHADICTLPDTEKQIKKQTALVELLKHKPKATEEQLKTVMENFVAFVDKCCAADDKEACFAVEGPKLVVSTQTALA
Compound,composite z-score [1],composite Z-score [2],composite z-score [3],composite z-score [4],composite z-score [5],composite z-score [6],composite z-score [7],composite z-score [8],composite z-score [9],composite z-score [10],composite z-score [11],composite z-score [12],composite z-score [13],composite z-score [14],composite z-score [15],composite z-score [16],z-score [17],composite z-score [18],composite z-score [19],z-score [20]
COCCCNC(=O)[C@@H]1c2ccccc2C(=O)N(Cc2ccccc2OC)[C@H]1c1ccc(CO)cc1,0.459,0.414 (inactive),-0.0932,-0.155,0.711,1.36,-0.355,-0.268,0.447,0.948,2.1,0.133,0.503,-0.444,0.832,1.42,-0.374,1.07,0.701,1.43 (inactive)
CN(C)CCCCNC(=O)[C@@H]1C[C@@H]2C(=O)N[C@@H](CCCCN)C(=O)N2[C@@H]1c1ccc(O)cc1,-0.153,0.237 (inactive),-0.0613,-0.0241,-0.0397,1.7,0.0496,0.239,0.965,1.19,0.253,-0.0102,-0.0748,0.223,1.34,1.68,-1.38,0.896,0.857,-0.0213 (inactive)
COc1ccc(C(=O)Nc2ccc(CN3C(=O)[C@]4(O[C@H](CC(=O)N5CCC[C@H]5CO)[C@@H]([Si](C)(C)c5ccc(OC)cc5)[C@@H]4C)c4ccccc43)cc2)cc1,-0.398,0.0524 (inactive),0.218,-0.0681,0.298,1.72,0.394,1.29,0.666,0.884,1.91,1.15,0.297,0.81,1.06,1.44,0.195,0.942,0.601,-1.08 (inactive)
COCCCNC(=O)[C@]1(Cc2ccccc2)N=C(c2ccc(OCCCO)cc2)O[C@@H]1c1ccccc1CN=[N+]=[N-],0.999,-0.127 (inactive),0.16,0.266,0.694,3.21,0.465,1.28,-0.431,1.16,2.51,1.14,0.802,0.957,1.31,1.46,1.16,-0.0031,0.963,-0.932 (inactive)
COCC(=C=CC[C@H](O)c1cccc(OCCO)c1)C[C@H](O)c1cc(Cl)cc(Cl)c1O,0.187,-0.103 (inactive),-0.0343,-0.0083,0.383,1.77,0.328,1.3,0.695,0.337,1.69,1.11,0.0607,0.0479,1.37,1.87,0.324,1.37,0.107,-0.709 (inactive)
COc1cc2c(cc1OC)CN(C(=O)[C@H]1[C@@H]3C(=O)O[C@@H](c4ccccc4)[C@@H](c4ccccc4)N3[C@@H](c3ccccc3OCCO)[C@]13C(=O)Nc1ccc(C#CCCO)cc13)CC2,0.766,0.397 (inactive),0.0268,-0.118,0.383,0.935,-0.0376,1.33,0.579,1.11,1.1,1.2,0.612,0.871,1.18,1.65,-0.486,1.13,0.524,-0.255 (inactive)
CCCC=C(CCC)[C@@H](NS(=O)(=O)c1ccc(Cl)cc1)c1ccc(C(=O)OC)cc1,0.196,-0.243 (inactive),-0.0111,0.0703,0.805,0.314,-0.159,0.674,-0.0433,0.627,0.817,0.843,0.0301,0.539,-0.843,-0.174,0.418,0.181,0.309,2.84 (inactive)
CO[C@H]1O[C@H](CO)[C@@H](OC(=O)Nc2ccc(Br)cc2)[C@@H]2OC(=O)[C@H](Cc3cccc(Br)c3)C/C=C/C[C@@H](Cc3cccc(Br)c3)C(=O)O[C@@H]12,0.0911,0.106 (inactive),-0.0622,-0.129,0.275,0.112,-0.0838,-0.975,0.0113,0.365,0.144,-0.122,0.2,-0.538,0.585,0.268,1.37,0.647,0.616,0.671 (inactive)
CO[C@H]1O[C@H](CO)[C@@H](OC(=O)Nc2cccc(F)c2)[C@H](OC(=O)Nc2ccccc2)[C@H]1OC(=O)Nc1ccccc1,-0.225,0.0063 (inactive),0.146,-0.0664,0.65,1.24,0.168,1.29,0.323,0.899,2.02,1.29,0.656,0.993,1.35,1.12,-1.18,1.3,0.662,0.124 (inactive)
COc1ccc(CCNC(=O)[C@@]2(c3ccc([N+](=O)[O-])cc3)CC(=O)N(CC34CC5CC(CC(C5)C3)C4)[C@@H]2c2ccc(CO)cc2I)cc1,-0.367,-0.355 (inactive),-0.332,-0.214,0.0976,2.27,0.283,0.925,0.394,0.834,1.35,1.17,0.458,0.478,1.39,1.37,-1.36,0.881,0.913,0.641 (inactive)
O=C(NC1CC1)[C@@H]1c2ccccc2C(=O)N(Cc2cc(F)cc(C(F)(F)F)c2)[C@H]1c1ccc(CO)cc1,0.416,-0.0461 (inactive),-0.182,-0.112,0.237,0.668,0.747,0.521,-0.791,0.0427,1.23,-0.454,0.315,-0.399,0.542,-0.258,0.739,-0.396,0.569,-0.124 (inactive)
